Records with an inconclusive call do not appear. The source made the active and inactive calls. Calls follow the shape of the dose curve; as a rule, active = well fitted inhibition curve with a large enough effect; inconclusive = small, poorly fitted or top-dose-only effect; inactive = flat fitted curve, though single readings scatter.
Tests used:
Assay in all cases: qHTS profiling for inhibitors of Plasmodium falciparum proliferation (AID 504749); also: nearly all actives have a fitted effect of over 60% in size
Details in all cases: P. falciparum in erythrocytes, SYBR Green DNA, 72 h; series mostly up to 28.7 µM
[1] = tested on: CP265
Method in brief: (§1)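 Parasite proliferation within erythrocytes, 72 h exposure. Endpoint: SYBR Green I fluorescence after overnight lysis at room temperature. Controls: 0.29 uM artemisinin, DMSO.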

[2] = tested on: CP266
Method in brief: as §1

[3] = tested on: CP268
Method in brief: as §1

[4] = tested on: CP269
Method in brief: as §1

[5] = tested on: CP286
Method in brief: as §1

[6] = tested on: CP291
Method in brief: as §1

[7] = tested on: CP297
Method in brief: as §1

[8] = tested on: CP305
Method in brief: as §1

[9] = tested on: CP315
Method in brief: as §1

[10] = tested on: CP325
Method in brief: as §1

[11] = tested on: CP329
Method in brief: as §1

[12] = tested on: CP335
Method in brief: as §1

[13] = tested on: DFO2036
Method in brief: as §1

[14] = tested on: DIV14
Method in brief: as §1

[15] = tested on: DIV17
Method in brief: as §1

[16] = tested on: DIV30
Method in brief: as §1

[17] = tested on: Dd2
Method in brief: as §1

[18] = tested on: ECU
Method in brief: as §1

[19] = tested on: FAB9
Method in brief: as §1

[20] = tested on: GB4
Method in brief: as §1

[21] = tested on: HB3
Method in brief: as §1

[22] = tested on: ICS
Method in brief: as §1

[23] = tested on: JCK
Method in brief: as §1

[24] = tested on: N140
Method in brief: as §1

[25] = tested on: P93_24
Method in brief: as §1

[26] = tested on: P94_40
Method in brief: as §1

[27] = tested on: PAD
Method in brief: as §1

[28] = tested on: PC15
Method in brief: as §1

[29] = tested on: PC26
Method in brief: as §1

[30] = tested on: PC49
Method in brief: as §1

[31] = tested on: SC27B
Method in brief: as §1

[32] = tested on: TAB109
Method in brief: as §1

[33] = tested on: TAB113
Method in brief: as §1

[34] = tested on: TAB165
Method in brief: as §1

[35] = tested on: W2
Method in brief: as §1

Measured: Potency

C[C@H](O)[C@@H]1C(=O)N2C(C(=O)O)=C(SCCN=CN)C[C@@H]12
inactive: [1] | [2] | [3] | [4] | [5] | [6] | [7] | [8] | [9] | [10] | [11] | [12] | [13] | [14] | [15] | [16] | [17] | [18] | [19] | [20] | [21] | [22] | [23] | [24] | [25] | [26] | [27] | [28] | [29] | [30] | [31] | [32] | [33] | [34] | [35]
